From PMC7862700, “An all-to-all approach to the identification of sequence-specific readers for epigenetic DNA modifications on cytosine”

Tests used:
Test in all cases: DAPPL (digital affinity profiling via proximity ligation, sequencing); 10 mM Tris-HCl pH 7.5, 50 mM NaCl, 1 mM DTT, 4% glycerol, room temperature, 30 min; GST-TFs on glutathione beads, 16-mer random dsDNA library, 0.1% formaldehyde crosslink after washing; high values mean tight binding
[1] = molecular target: T1, FEV (Homo sapiens, UniProt Q99581 1-238); conditions: protein: recombinant; tags: N-terminal GST; dsDNA, one strand shown
T1 sequence: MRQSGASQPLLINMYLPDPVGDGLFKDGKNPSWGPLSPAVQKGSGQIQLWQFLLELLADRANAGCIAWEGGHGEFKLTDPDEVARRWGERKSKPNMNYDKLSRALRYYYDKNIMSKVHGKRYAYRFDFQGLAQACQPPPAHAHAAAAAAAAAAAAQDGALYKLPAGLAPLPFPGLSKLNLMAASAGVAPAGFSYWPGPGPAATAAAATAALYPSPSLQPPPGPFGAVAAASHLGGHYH
In short: (§1)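 A tag-only sample was pooled with DNA-barcoded human transcription factors that had been expressed in yeast as GST fusions and captured on glutathione beads. The pools were incubated for 30 min at room temperature with 200 nmole of a random double-stranded 16-mer DNA library in Tris/NaCl/DTT/glycerol buffer, then washed, crosslinked with 0.1% formaldehyde, proximity-ligated (BsaI/T4 ligase, 1 h, 37 °C), PCR-amplified and sequenced on an Illumina NextSeq500. Binding signal is each hexamer's read frequency for a factor divided by its frequency for the tag-only sample.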

[2] = molecular target: ETV5 (Homo sapiens, UniProt P41161 1-510); conditions: protein: recombinant; tags: N-terminal GST; dsDNA, one strand shown
In short: as §1

[3] = molecular target: HSF1 (Homo sapiens, UniProt Q00613 1-529); conditions: protein: recombinant; tags: N-terminal GST; chain copies: 3; dsDNA, one strand shown
In short: as §1

[4] = molecular target: T2, SPIC (Homo sapiens, UniProt Q8N5J4 1-248); conditions: protein: recombinant; tags: N-terminal GST; dsDNA, one strand shown
T2 sequence: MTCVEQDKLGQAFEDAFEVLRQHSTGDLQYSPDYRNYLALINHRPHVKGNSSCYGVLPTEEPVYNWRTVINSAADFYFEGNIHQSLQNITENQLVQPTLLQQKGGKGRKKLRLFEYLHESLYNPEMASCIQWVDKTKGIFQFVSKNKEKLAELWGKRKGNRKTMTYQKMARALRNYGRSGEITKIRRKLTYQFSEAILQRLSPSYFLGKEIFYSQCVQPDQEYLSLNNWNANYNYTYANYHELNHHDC
In short: as §1

[5] = molecular target: ELF4 (Homo sapiens, UniProt Q99607 1-663); conditions: protein: recombinant; tags: N-terminal GST; dsDNA, one strand shown
In short: as §1

[6] = molecular target: T3, ELK4 (Homo sapiens, UniProt P28324-2 1-405); conditions: protein: recombinant; tags: N-terminal GST; dsDNA, one strand shown
T3 sequence: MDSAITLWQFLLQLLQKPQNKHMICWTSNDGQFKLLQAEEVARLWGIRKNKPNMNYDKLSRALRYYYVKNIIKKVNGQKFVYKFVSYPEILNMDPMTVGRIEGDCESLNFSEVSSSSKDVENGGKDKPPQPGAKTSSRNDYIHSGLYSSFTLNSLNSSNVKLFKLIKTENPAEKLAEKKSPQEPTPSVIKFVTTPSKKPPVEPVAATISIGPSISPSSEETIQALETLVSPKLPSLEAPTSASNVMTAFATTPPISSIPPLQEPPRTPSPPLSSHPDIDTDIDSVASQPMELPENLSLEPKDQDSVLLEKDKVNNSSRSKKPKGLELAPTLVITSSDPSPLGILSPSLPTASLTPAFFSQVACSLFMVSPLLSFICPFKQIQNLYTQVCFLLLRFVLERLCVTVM
In short: as §1

[7] = molecular target: T4, ETV2 (Homo sapiens, UniProt O00321 1-342); conditions: protein: recombinant; tags: N-terminal GST; dsDNA, one strand shown
T4 sequence: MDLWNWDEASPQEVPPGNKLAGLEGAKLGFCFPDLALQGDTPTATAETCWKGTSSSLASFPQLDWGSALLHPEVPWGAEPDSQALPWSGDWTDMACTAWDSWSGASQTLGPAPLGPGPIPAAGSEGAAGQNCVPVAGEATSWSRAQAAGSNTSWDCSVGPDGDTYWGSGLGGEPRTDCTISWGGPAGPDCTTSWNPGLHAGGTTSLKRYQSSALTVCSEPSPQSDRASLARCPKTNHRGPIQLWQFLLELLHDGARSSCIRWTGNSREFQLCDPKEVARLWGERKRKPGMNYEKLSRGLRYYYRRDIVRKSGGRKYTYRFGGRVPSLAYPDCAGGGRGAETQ
In short: as §1

[8] = molecular target: T5, ELF3 (Homo sapiens, UniProt P78545 1-371); conditions: protein: recombinant; tags: N-terminal GST; dsDNA, one strand shown
T5 sequence: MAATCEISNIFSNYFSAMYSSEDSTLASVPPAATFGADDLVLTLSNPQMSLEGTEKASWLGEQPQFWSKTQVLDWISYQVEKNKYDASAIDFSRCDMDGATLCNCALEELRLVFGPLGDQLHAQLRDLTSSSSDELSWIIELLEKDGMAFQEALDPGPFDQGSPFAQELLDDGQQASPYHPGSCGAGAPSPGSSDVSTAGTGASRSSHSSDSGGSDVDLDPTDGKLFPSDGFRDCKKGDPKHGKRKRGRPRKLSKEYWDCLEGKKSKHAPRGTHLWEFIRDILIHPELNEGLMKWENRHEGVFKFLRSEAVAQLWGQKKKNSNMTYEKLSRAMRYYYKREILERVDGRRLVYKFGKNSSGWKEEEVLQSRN
In short: as §1

[9] = molecular target: CRX (Homo sapiens, UniProt O43186 1-299); conditions: protein: recombinant; tags: N-terminal GST; dsDNA, one strand shown
In short: as §1

[10] = molecular target: ETV1 (Homo sapiens, UniProt P50549 1-477); conditions: protein: recombinant; tags: N-terminal GST; dsDNA, one strand shown
In short: as §1

Sequence of HSF1 (Q00613 whole entry): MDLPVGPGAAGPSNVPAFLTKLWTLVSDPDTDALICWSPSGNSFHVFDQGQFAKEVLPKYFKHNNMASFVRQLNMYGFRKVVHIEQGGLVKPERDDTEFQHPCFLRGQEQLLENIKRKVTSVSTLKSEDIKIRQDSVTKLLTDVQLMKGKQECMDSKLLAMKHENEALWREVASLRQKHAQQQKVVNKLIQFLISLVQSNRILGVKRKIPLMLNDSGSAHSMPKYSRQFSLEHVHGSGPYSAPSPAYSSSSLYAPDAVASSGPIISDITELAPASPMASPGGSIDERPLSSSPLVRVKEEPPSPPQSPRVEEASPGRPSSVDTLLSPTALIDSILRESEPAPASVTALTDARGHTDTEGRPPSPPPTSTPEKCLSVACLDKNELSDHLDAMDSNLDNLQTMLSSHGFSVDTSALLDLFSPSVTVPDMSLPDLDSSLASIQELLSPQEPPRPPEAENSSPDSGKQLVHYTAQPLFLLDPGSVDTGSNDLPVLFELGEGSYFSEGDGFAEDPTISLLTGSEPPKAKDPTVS
Sequence of ETV1 (P50549 whole entry): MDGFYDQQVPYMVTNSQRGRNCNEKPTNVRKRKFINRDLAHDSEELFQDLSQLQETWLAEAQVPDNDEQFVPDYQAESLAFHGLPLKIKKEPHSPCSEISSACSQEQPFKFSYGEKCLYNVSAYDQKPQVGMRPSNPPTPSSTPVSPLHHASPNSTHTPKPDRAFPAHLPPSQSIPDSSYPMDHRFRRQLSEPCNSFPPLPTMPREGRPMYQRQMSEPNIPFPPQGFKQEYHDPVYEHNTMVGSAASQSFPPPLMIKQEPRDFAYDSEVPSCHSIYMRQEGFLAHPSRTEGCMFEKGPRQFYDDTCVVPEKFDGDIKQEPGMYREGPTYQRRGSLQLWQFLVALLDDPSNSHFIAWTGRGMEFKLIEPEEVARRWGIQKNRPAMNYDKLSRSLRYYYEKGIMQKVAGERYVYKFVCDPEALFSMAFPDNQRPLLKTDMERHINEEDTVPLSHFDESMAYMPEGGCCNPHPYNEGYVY
Sequence of ELF4 (Q99607 whole entry): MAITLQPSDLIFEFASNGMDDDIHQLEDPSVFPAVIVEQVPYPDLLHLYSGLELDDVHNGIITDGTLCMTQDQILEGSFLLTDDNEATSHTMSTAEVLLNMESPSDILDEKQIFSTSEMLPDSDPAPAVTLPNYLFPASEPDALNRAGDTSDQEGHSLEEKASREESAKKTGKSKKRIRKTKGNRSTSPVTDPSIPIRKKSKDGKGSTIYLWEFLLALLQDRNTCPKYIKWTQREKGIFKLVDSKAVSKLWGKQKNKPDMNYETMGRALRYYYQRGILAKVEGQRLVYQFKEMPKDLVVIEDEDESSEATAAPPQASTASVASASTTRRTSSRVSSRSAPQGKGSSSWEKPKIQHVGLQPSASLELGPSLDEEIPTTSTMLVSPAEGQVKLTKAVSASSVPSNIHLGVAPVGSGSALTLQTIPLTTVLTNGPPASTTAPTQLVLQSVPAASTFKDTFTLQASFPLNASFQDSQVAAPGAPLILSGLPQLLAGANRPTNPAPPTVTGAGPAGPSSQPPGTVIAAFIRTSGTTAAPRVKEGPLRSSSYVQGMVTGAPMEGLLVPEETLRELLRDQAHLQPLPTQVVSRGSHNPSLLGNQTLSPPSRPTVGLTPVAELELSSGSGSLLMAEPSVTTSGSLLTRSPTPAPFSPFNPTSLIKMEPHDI
Sequence of ETV5 (P41161 whole entry): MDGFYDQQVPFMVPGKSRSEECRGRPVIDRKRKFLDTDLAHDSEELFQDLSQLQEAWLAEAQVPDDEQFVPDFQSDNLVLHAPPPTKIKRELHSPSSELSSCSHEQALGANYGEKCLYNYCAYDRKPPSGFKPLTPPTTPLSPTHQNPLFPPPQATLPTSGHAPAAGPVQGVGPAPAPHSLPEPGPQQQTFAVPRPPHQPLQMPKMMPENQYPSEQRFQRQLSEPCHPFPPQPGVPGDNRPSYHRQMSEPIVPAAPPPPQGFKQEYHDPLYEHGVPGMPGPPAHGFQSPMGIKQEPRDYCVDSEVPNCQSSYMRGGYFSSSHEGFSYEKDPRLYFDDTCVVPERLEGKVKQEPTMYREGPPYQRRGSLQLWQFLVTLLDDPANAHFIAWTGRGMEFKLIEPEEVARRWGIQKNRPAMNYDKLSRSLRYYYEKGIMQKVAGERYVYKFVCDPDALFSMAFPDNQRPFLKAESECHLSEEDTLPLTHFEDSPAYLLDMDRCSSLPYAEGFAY
Sequence of CRX (O43186 whole entry): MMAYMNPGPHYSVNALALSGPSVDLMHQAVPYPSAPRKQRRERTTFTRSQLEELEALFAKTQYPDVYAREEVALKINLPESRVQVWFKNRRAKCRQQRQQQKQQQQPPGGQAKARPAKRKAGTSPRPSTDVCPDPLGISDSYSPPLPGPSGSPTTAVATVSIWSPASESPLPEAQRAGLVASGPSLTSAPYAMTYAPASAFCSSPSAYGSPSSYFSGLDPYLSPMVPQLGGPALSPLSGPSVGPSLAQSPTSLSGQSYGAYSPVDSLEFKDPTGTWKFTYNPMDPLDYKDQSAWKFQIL

Sequence: TAATGC
- binding signal [1]: 1.17 fold enrichment (6-mer frequency, TF over GST control)
- binding signal [2]: 1.16 fold enrichment (6-mer frequency, TF over GST control)
- binding signal [3]: 1.63 fold enrichment (6-mer frequency, TF over GST control)
- binding signal [4]: 1.21 fold enrichment (6-mer frequency, TF over GST control)
- binding signal [5]: 1.28 fold enrichment (6-mer frequency, TF over GST control)
- binding signal [6]: 1.23 fold enrichment (6-mer frequency, TF over GST control)
- binding signal [7]: 1.29 fold enrichment (6-mer frequency, TF over GST control)
- binding signal [8]: 1.23 fold enrichment (6-mer frequency, TF over GST control)
- binding signal [9]: 2.32 fold enrichment (6-mer frequency, TF over GST control)
- binding signal [10]: 1.28 fold enrichment (6-mer frequency, TF over GST control)
